# In ChEMBL document CHEMBL3988442, “University of Dundee, Small-Polar-MMV Screening Library” (2021):
# Among all 53,000 compounds or so, about 900 (1.7%) showed an effect of 50% or more. For the sample, strong results were picked, then their nearest neighbours and some compounds at random.
# System: Mycobacterium tuberculosis
# Assay: Cornell - Phenotypic assay to identify agents that inhibit growth of Mycobacterium tuberculosis
# Format: functional
# Design: scale not given: direction of the effect not stated beside the values
# Conditions: 10 mM as filed; unlikely as a test dose
row,Structure (SMILES),Percent Effect [%]
1,Cc1ccc(CN2CCOC3(CCCN(c4cccc(F)c4)C3)C2)o1.O=C(O)C(F)(F)F.O=C(O)C(F)(F)F (stereo unspecified),65.05
2,CC(C)NC(=O)c1csc(NC2CC2)n1,29.51
3,Cc1ccccc1CC1(C(=O)O)CCCN(c2ncnc3[nH]ccc23)C1 (stereo unspecified),8.891
4,CN(CCc1ncnn1-c1ccccc1Cl)C1CCS(=O)(=O)C1 (stereo unspecified),-16.6
5,CC1c2ccc(F)cc2CCN1C(=O)c1nc(=O)[nH][nH]1 (stereo unspecified),10.03
6,CN(CCS(=O)(=O)c1cc(Cl)ccc1Cl)CC(N)=O,108.8
7,CCOCC(=O)N1C[C@@H]2CC[C@H](Oc3ccccc3)[C@@H]2C1,-14.06
8,CC(C)NC(=O)Cc1cnc(-n2cccc2)s1,43.3
9,Cn1c(CN2CCN(CC3CCCO3)CC2)nc2ccccc21 (stereo unspecified),22.41
10,O=C(NCCc1csc(-c2cccnc2)n1)c1cnn2c1CCCC2,-3.716
11,Cc1nc(Nc2nnc(C)s2)cc(C2CCCN2c2ccncc2)n1 (stereo unspecified),-13.84
12,COc1cc(C)cc(OC)c1C(C(=O)O)N(C)Cc1c(C)nn(C)c1C (stereo unspecified),1.527
13,Cc1nn(C)c(C)c1C1CCCN1CCCc1nc2ccccc2o1 (stereo unspecified),65.17
14,CN1CCc2nnc(C3CCCN3S(=O)(=O)c3ccc(F)cc3)n2CC1 (stereo unspecified),59.34
15,Cc1cc(C)n(C2CN(Cc3nc4cc(Cl)ccc4n3C)C2)n1,-28.71
16,c1ccc(-c2cc(CN3C[C@H]4CC[C@H]3C4)on2)cc1,18.4
17,CC(=O)N1CC2(CCNCC2)c2cc(Cl)ccc21.Cl,63.2
18,Cc1cc(O)nc(C2CN(CCO)CCO2)n1 (stereo unspecified),-14.9
19,CN(C)Cc1cccc(-c2cccnc2C(=O)NCc2ccco2)c1,0.1793
20,O=C(c1cnco1)N1CCC(Cc2cccc3ncccc23)CC1,-21.16
21,Cc1ccc(C(=O)N2CCOC(c3ncc(CN(C)C)[nH]3)C2)cc1F (stereo unspecified),14.93
22,CC(C(N)=O)N1CCN(c2ncc(Cl)cn2)CC1 (stereo unspecified),-8.902

row,Structure (SMILES),Percent Effect [%]
1,O=C(CCCOCc1ccccc1)N1CCCC(c2ncc[nH]2)C1 (stereo unspecified),18.83
2,COCC(=O)NCc1cc(=O)n2c(n1)CN(Cc1ccccc1)CCC2.O=C(O)C(F)(F)F,6.068
3,O=S(=O)(Nc1cnc(N2CCCC2)nc1)c1ccc(F)cc1F,-10.3
4,Cc1cnn(CCNCc2ccc(OCc3ccncc3)cc2)c1,-5.152
5,Cc1cc(C)cc(OCCN2CCn3c(C)nnc3C2)c1,12.04
6,O=C(NCCCN1CCCC1=O)c1nc(-c2ccc3[nH]ccc3c2)no1,3.66
7,Cc1ncncc1-c1ccnc(N)n1,1.831
8,N#Cc1ccc(C(=O)O)nc1/C=C/c1cccc(Cl)c1,-13.81
9,COc1ccc(C(=O)N2CCCC(C)C2)cc1F (stereo unspecified),-4.81
10,Cc1ccc(N2C[C@@H]3OCCN(Cc4c(C)noc4C)[C@@H]3C2)nn1,2.66
11,c1cnc2[nH]c(C3CCCC3)c(CN3CCOCC3)c2c1,24.1
12,CC(C)(C)n1ncc2c(=O)[nH]c(NC3CC=CC3)nc21,82.93
13,Cl.Cl.Clc1cccc(C[C@@H]2NCCC[C@@H]2Nc2cccc(Cl)c2)c1,108.9
14,CC(C)N1CCC2(CCN(C(=O)c3cccnc3)CC2)C1.O=C(O)C(F)(F)F.O=C(O)C(F)(F)F,-3.69
15,COCCNc1nc(-n2nc(C)cc2C)nc2sc3c(c12)CCCC3,-12.48
16,N#Cc1c(Cl)nsc1NCc1ccc(N2CCSCC2)cc1,23.04
17,Cc1nn2c(N3CCC(O)CC3)cc(-c3ccccc3)nc2c1C,72.96
18,Cc1nc(C)n(CC2CCCN(c3ncnc4sccc34)C2)n1 (stereo unspecified),-6.342
19,CCCc1nc(N2CCCCC2)c2c(n1)c(C)nn2CC,-11.73
20,Cc1cc2ccccc2n1CCC(=O)N1CCCC1Cn1cccn1 (stereo unspecified),91.97
21,CCc1cc(=O)[nH]c2nnc(SCC(=O)OC)n12,-7.031
22,CCc1cc(-c2ccnc3c2ccn3C)nc(N2CCOCC2)n1,3.05

row,Structure (SMILES),Percent Effect [%]
1,CCc1nc(CN(C)Cc2ncc(-c3cccs3)o2)cs1,22.49
2,Cc1ncc2c(n1)CCCC2NC(=O)c1ccc(Cn2cccn2)cc1 (stereo unspecified),-3.537
3,CS(=O)(=O)c1ccc(-c2ccccc2C(=O)O)cc1,-4.334
4,CS(=O)(=O)N1CCC(CNC(=O)c2cnccn2)CC1,-29.61
5,CC(=O)N1CCC(C(=O)N2CCC2c2nc(-c3ccc(C)s3)no2)CC1 (stereo unspecified),-6.67
6,Cc1cc2nc(O)c(O)nc2cc1S(=O)(=O)NC1CC1,1.29
7,O=C(CC1CCCC1)NCCS(=O)(=O)N1CCN(c2ccccn2)CC1,-6.415
8,CCN1c2ccc(-c3cncn3CC(=O)NC(C)(C)C)cc2CC1C.Cl (stereo unspecified),-3.554
9,Cc1nc(C)c(C(=O)N2CCc3nnc(C4CCCCN4C)n3CC2)s1 (stereo unspecified),54.31
10,CCn1cncc1CNc1ccc(-c2nc(CC(C)C)no2)cn1,11.21
11,Cc1c(CNCc2nn(-c3ccccc3)c3c2CCC3)cc(C#N)n1C,0.6388
12,Cc1cc(NC(=O)NCc2nncn2C)ccc1OC(C)C,-0.4289
13,COC(=O)C1CCN(C(=O)c2nnc3ccc(Cl)cc3n2)CC1,106.2
14,Cc1ccc(-c2nnc(CN3CC(n4cc(C)cn4)C3)o2)cc1,82.45
15,COc1cc(CN2CC(=O)N(c3ccc(C)cc3)CC2C)cc(OC)c1 (stereo unspecified),47.02
16,COc1ccccc1CN(C)C(=O)CN1CC(n2nc(C)cc2C)C1,65.44
17,Cc1nn2cc(CNc3nccc(CCC(F)(F)F)n3)nc2s1,14.28
18,CCOc1ccc(NC(=O)Cn2cc(I)cn2)cc1,8.752
19,Cc1c(CN2CCc3nc4sccc4c(=O)n3CC2)cnn1C.Cl,51.95
20,CS(=O)(=O)N1CCN(c2cc(N3CCCC3CO)ncn2)CC1 (stereo unspecified),0.6089
21,Cc1cccc(CN2CCN(C(=O)c3cc(C4CC4)[nH]n3)CC2)c1,63.11
22,O=C1COc2cc(C(=O)NS(=O)(=O)c3ccc(F)c(F)c3)ccc2N1,-19.76
